Screening results from PubChem BioAssay.
A selection: hits, their analogues and other compounds. The true share with any hit is near 6.8%.
NADH enzymes – inhibitors of PK/LDH coupling enzymes, profiling panel, artefact control, biochemical, MLSMR library | coupled PK/LDH NADH assays, four targets | 65,000 compounds, 0.02% hits | IC50, µM (top dose mostly 10 µM), without a hit: top-dose inhibition;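 active = single-dose screening hits from any of four coupled enzyme assays that gave an IC50 when retested across doses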;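 note: the DPM-DC format reads NADH fluorescence rather than 340 nm absorbance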
DPM-DC inhibit – S. pneumoniae DPM-DC inhibitors, primary screen, biochemical, PK/LDH-coupled NADH fluorescence | diphosphomevalonate decarboxylase (Streptococcus pneumoniae D39) | purified DPM-DC | calls only at 10 µM | 65,000 compounds, 0.49% hits | AID 556, 2006;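 active = the 320 compounds with the highest percent inhibition in the single-dose primary screen, excluding strongly autofluorescent ones, cut at about 32% in these data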;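 note: kinetic rate of NADH fluorescence loss reporting ADP formed by the decarboxylase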
Spn PMK inh – S. pneumoniae PMK inhibitors, primary screen, biochemical, mevalonate pathway, pilot trial included. purified PMK, PK/LDH-coupled NADH absorbance 340 nm. inhibition, % at 10 µM. 65,000 compounds, 0.49% hits. AID 539, 2006;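 active = top-ranked compounds by inhibition in the single 10 µM screen, taking a fixed number of the strongest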;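 note: 0% = full reaction with DMSO carrier and 100% = background rate without enzyme reaction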
Spn MK inh – S. pneumoniae MK inhibitors, primary screen, biochemical, PK/LDH-coupled NADH absorbance; purified MK, PK/LDH-coupled NADH absorbance 340 nm; 65,000 compounds, 0.48% hits; inhibition, % at 10 µM; AID 555, 2006; mevalonate kinase [Streptococcus pneumoniae D39];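 active = ranked among the strongest by inhibition in the single 10 µM screen, a fixed top-ranked set picked for dose follow-up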
Autofluor 339 – intrinsic fluorescence of library compounds, ex339/em460 – biochemical, MLSMR library, data from DPM-DC assay, artefact control, profiling panel | fluorescence fold increase at 10 µM | compound autofluorescence, ex339/em460 nm, NADH buffer; stronger effect = higher value; 1 = no-compound wells, NADH background | 65,000 compounds, 5.5% hits;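 active = at 10 µM, mean starting fluorescence two-fold or more over control wells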;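 note: signal is the first read of a kinetic run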
Abs 340nm – compound light absorbance at 340 nm, profiling panel, artefact control, biochemical, MLSMR library, data from PS, PMK, MK assays; fold change at 10 µM; 65,000 tested, under 10 active; compound absorbance at 340 nm, fold over control; AID 708, 2007;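 active = at 10 µM dose, initial 340 nm absorbance at least 2 fold that of control wells; inactive = change under 2 fold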;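 note: initial absorbance extrapolated from kinetic A340 decline of NADH oxidation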
Numbers without * were called inactive; i = inactive; / = no result shown; + = active, no number; ! = repeats disagree.

SMILES | NADH enzymes | DPM-DC inhibit | Spn PMK inh | Spn MK inh | Autofluor 339 | Abs 340nm
Clc1ccc(-n2nnnc2Sc2ncnc3sccc23)cc1 | 3% | i | 14 | 4 | 1 | 0.98
COc1cccc(-c2nnc(Nc3nc4c(F)cccc4s3)o2)c1 | 8% | / | 12 | 4 | 4.9* | 1.3
Cc1nn(-c2ccccc2)c2sc(C(=O)N3CCCCC3)cc12 | 2% | i | 0 | 6 | 1.2 | 1
CC(C)c1nc2oc3c(NCc4ccccn4)ncnc3c2c2c1COC(C)(C)C2 | 20% | + | 14 | 12 | 3* | 1
O=C(COc1ccccc1)Nc1nnc(-c2ccccc2)o1 | 6% | i | 3 | 9 | 1.1 | 1
CCOc1ccc2[nH]c(=O)c(CN(CCO)C(=O)CC)cc2c1 | 12% | i | 5 | 0 | 3.1* | 1.1
Cc1sc(NC(=O)CSc2nnc(COc3ccccc3)n2C)c(C#N)c1C | 5% | i | 17 | 9 | 2.1* | 1
COc1cc(C(=O)O)ccc1OC(C)=O | 5% | i | 13 | 3 | 1 | 1
COC(=O)c1ccc(C(=O)OC)c(NC(=O)COC(=O)C23CC4CC(CC(O)(C4)C2)C3)c1 | 4% | i | 12 | 0 | 1.5 | 0.96
CCN(CC)c1ccc(NC(=O)COc2ccc(C)cc2)cc1 | 1% | i | 4 | 0 | 1.1 | 1
C1=C(c2ccc(-c3ccccc3)cc2)Nc2ncnn2C1c1ccco1 (stereo not given) | 9% | / | 10 | 8 | 3.9* | 1.1
CCCCC(=O)Nc1ccc(C(N)=O)cc1 | 17% | + | 0 | 6 | 1.1 | 0.99
O=c1cc(N2CCOCC2)[nH]c(=O)n1-c1ccc(Br)cc1 | 2% | i | 0 | 7 | 1.1 | 1
CCOC(=O)C1=C(C)Nc2nc(SCC)[nH]c(=O)c2C1c1ccncc1 (stereo not given) | 3% | i | 0 | 9 | 1.2 | 1.1
CCc1ccc2[nH]cc(C(=O)N3CCCCCC3)c(=O)c2c1 | 6% | i | 10 | 5 | 1 | 1.1
CCOC(=O)c1c(NC(=O)c2ccc(-n3cnnn3)cc2)sc2c1CCCC2 | 14% | i | 13 | 3 | 3* | 1.1
Cc1csc(NC(=O)c2cc3c(s2)-c2ccccc2OC3)n1 | 1% | / | 0 | 7 | 2.5* | 1
CCCC(=O)N=C1SC2CS(=O)(=O)CC2N1c1ccc(C(C)=O)cc1 (stereo not given) | 6% | i | 14 | 4 | 1.1 | 1
Cn1c(C(=O)NCC2CCCO2)cc2c(=O)n3ccccc3nc21 (stereo not given) | 9% | / | 9 | 9 | 5* | 1.1
COc1cc2c(cc1OC)-c1cc(NCc3ccccn3)nc(=O)n1CC2 | 35% | / | 17 | 52* | 3.4* | 1.2
Cc1ccc(C)c(N2CCN(C(=O)C3CCN(S(=O)(=O)c4cccc5nsnc45)CC3)CC2)c1 | 7% | i | 14 | 8 | 1.1 | 0.99
Cc1c(Cl)cccc1NC(=O)CSc1nnc(CCNC(=O)OC(C)(C)C)o1 | 5% | i | 10 | 5 | 1.1 | 1
CC(C)C(=O)N(Cc1cc2ccccc2[nH]c1=O)C(C)C | 5% | i | 6 | 9 | 1.2 | 1
Cc1nn(C)cc1CN(C)C(=O)c1cc2nc(-c3ccco3)cc(C(F)(F)F)n2n1 | 8% | i | 0 | 3 | 2.7* | 1.1
Nc1nnc(Cc2ccc(Cl)cc2)s1 | 3% | i | 1 | 9 | 0.99 | 0.98
SMILES | NADH enzymes | DPM-DC inhibit | Spn PMK inh | Spn MK inh | Autofluor 339 | Abs 340nm
COc1ccc2c(c1)C(=O)N(c1ccccc1OC)C(=O)C2(C)C | 4% | i | 12 | 0 | 1.1 | 1
O=C(Nc1cccc(-c2cn3cccnc3n2)c1)c1ccc2c(c1)OCO2 | 8% | / | 10 | 5 | 5.3* | 1
CCN1CCN(CCCNC(=O)c2cc3cc4ccc(OC)cc4nc3o2)CC1 | 7% | / | 12 | 2 | 5.2* | 1.1
CC(c1nnc(Sc2nnnn2-c2ccccc2)n1-c1ccc(F)cc1)N(C)C (stereo not given) | 6% | i | 18 | 0 | 1 | 1
Cn1c(NC(=O)c2ccco2)c(-c2ccccc2)c(=O)c2ccccc21 | 9% | i | 8 | 10 | 0.94 | 1.1
CN(Cc1ccccc1)C(=O)CSc1nnc(-c2ccco2)n1-c1ccccc1 | 1% | i | 2 | 0 | 1.1 | 1
Cc1ccc(NC2c3ncccc3C(=O)N2c2ccccc2C)cc1C (stereo not given) | 35% | i | 23 | 83* | 1.2 | 1.1
NC(=O)c1ccccc1NS(=O)(=O)Cc1ccccc1 | 7% | / | 10 | 3 | 2.1* | 1.1
Cc1csc2ncc(C(=O)NCc3ccco3)c(=O)n12 | 14% | i | 9 | 6 | 3.8* | 1.1
CCC(=O)Nc1nnc(Sc2ccc(N(C)C)cc2)s1 | 17% | + | 0 | 2 | 0.91 | 1.1
CCCC(=O)Nc1nc2ccc(OCC)cc2s1 | 6% | i | 17 | 1 | 1.1 | 1
O=C(O)COc1ccc2nsnc2c1Cl | 10% | / | 10 | 9 | 3.7* | 1
CCN1CCCC1CNC(=O)CSc1cc(=O)n(C)c2cc(Cl)ccc12 (stereo not given) | 1% | i | 4 | 0 | 1.3 | 1.1
CC(C)COC(=O)NCC12C=CC(O1)C1C(=O)N(c3ccc(Cl)cc3)C(=O)C12 (stereo not given) | 4% | i | 25* | 0 | 1 | 1
Cc1nc2nc(-c3cccs3)cn2nc1C | 12% | / | 13 | 11 | 3.7* | 1
c1ccc2sc(-c3ccc4c(c3)OCO4)nc2c1 | 12% | / | 15 | 8 | 2.1* | 1.1
c1ccc2[nH]c(-c3ccnc4ccccc34)nc2c1 | 11% | / | 13 | 8 | 2.1* | 1.1
COc1ccccc1-c1nc(C#N)c(N2CCC(Cc3ccccc3)CC2)o1 | 12% | / | 11 | 12 | 3.9* | 1
CCc1ccccc1OCCCCN1CCCC1 | 8% | i | 3 | 71* | 1 | 1
CCN1CCN(C(=O)c2cc3c(-c4ccc(Cl)cc4)nn(C)c3s2)CC1 | 8% | i | 0 | 0 | 1.8 | 1.1
CCNc1nc(NC(C)C)nc(Oc2ccc(OCCOc3ccccc3)nn2)n1 | 9% | i | 14 | 12 | 1.1 | 1
